Results on nine compounds are retold here after PubChem BioAssay (NCI).

Assay in all cases: NCI-60 one-dose screen, 48 h (100 = growth as untreated, 0 = no growth, -100 = all killed)
Holding throughout (conditions): 10 µM unless noted

The subject of experiment [1] is SK-MEL-2 melanoma.
In experiment [2] the test system is EKVX NSCLC.
Experiment [3] concerns SN12C renal.
Experiment [4] deals with UO-31 renal.
The test system of experiment [5] is TK-10 renal.
Experiment [6] has as its system CAKI-1 renal.
The subject of experiment [7] is A498 renal.
For experiment [8], the system named is CCRF-CEM leukemia.
Experiment [9] concerns MOLT-4 leukemia.
Experiment [10] relates to SR leukemia.
Experiment [11] deals with RPMI-8226 leukemia.
Experiment [12] has as its system OVCAR-8 ovarian.
The test system of experiment [13] is OVCAR-5 ovarian.
In experiment [14] the test system is OVCAR-4 ovarian.
The subject of experiment [15] is SK-OV-3 ovarian.
For experiment [16], the system named is IGROV1 ovarian.
Experiment [17] deals with OVCAR-3 ovarian.
Experiment [18] has as its system HS 578T breast.
The test system of experiment [19] is NCI/ADR-RES ovarian.
Experiment [20] concerns ACHN renal.

The structures appear in SMILES notation. The panel holds about 83,000 compounds, 20% with a hit somewhere; the sample as a whole holds those more often.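 The test compound was applied at a single concentration to cells in 96-well plates for 48 hours, and percent growth was recorded.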 Unmarked numbers belong to inactive results. Active and inactive are the calls of the source. Rule for the calls: active = growth percent below 10; inactive = the rest.

Regarding `Cc1ccc(SCN2CCN(c3cccc(Cl)c3)CC2)cc1`, the growth is 102% in experiment [1]; 90.2% in experiment [2]; 75.6% in experiment [3]; 86.6% in [4]; 97.7% in experiment [5]; 70.7% in experiment [6]. Moreover, the growth was 85.5% in experiment [7]; 38.7% in experiment [8]; 83.4% in experiment [9]; 91.7% in experiment [10]; 164% in experiment [11]; 110% in experiment [12]. The growth in [13] was 112%; in experiment [14] it was 108%; in experiment [15] it was 111%; in experiment [16], 80.4%; in experiment [17] it was 106%; in experiment [18] it was 111%. Also, the growth in experiment [19] was 98.9%.

As for `CC(C)CC(CC1=CCC2CC1C2(C)C)C1=C(O)C(C)(C)C(=O)C(C)(C)C1=O` (stereo unspecified), the growth was -18.2% (active) in [1]; 20% in [2]; 3.56% (active) in experiment [3]; 8.44% (active) in [4]; 15.6% in [5]; 6.44% (active) in experiment [6]. The growth in experiment [7] is -17.9% (active); in experiment [8], 1.78% (active); in experiment [9], -24% (active); in experiment [11], -26.4% (active); in experiment [12], 5.12% (active); in experiment [13] it was 22.7%. The growth was 32.5% in experiment [14]; -12.6% (active) in experiment [15]; 39% in experiment [16]; 16.2% in [17]; 6.67% (active) in experiment [18]; 7.18% (active) in experiment [19].

For `COc1ccc(-c2cc(-c3ccc(N(C)C)cc3)nc(NC(=O)c3ccncc3)n2)cc1`, the growth in experiment [1] is 116%; in [2] it was 99.8%; in [3], 104%; in experiment [4], 72.1%; in experiment [5], 105%; in experiment [20], 98.7%. The growth in experiment [6] is 95%; in [8], 96.8%; in [9], 111%; in experiment [10] it was 121%; in experiment [11], 93%; in [12], 97.7%. The growth in experiment [14] was 122%; in [15], 117%; in [16] it was 95.2%; in experiment [17], 98.8%; in experiment [18] it was 97.2%; in experiment [19], 96.6%.

`c1ccc(Sc2ncnc3ccccc23)cc1`: the growth in experiment [1] was 44.3%; in experiment [2] it was 84.2%; in experiment [3] it was 69%; in experiment [4], 52.7%; in experiment [5], 96.5%; in experiment [6], 65.5%. The growth in experiment [7] is 82%; in [8], 48.5%; in [9], 38%; in experiment [10] it was 25.5%; in [11], 20.9%; in experiment [12], 82.1%. In addition, the growth in experiment [13] was 98.4%; in experiment [14] it was 76%; in experiment [15], 112%; in experiment [16] it was 77.9%; in [17] it was 71.2%; in experiment [18], 77.9%. Besides, the growth in experiment [19] was 83.5%.

Take `c1ccc2sc(SCCCn3ccnc3)nc2c1`: the growth is 68.7% in experiment [1]; 90.5% in experiment [2]; 84.2% in [3]; 84.9% in [4]; 84.2% in experiment [5]; 98% in experiment [6]. The growth in [7] is 80.6%; in experiment [8] it was 81.6%; in experiment [9], 95.6%; in [10] it was 87.9%; in experiment [11] it was 79%; in experiment [12], 88.2%. The growth in experiment [13] is 118%; in [14], 93.2%; in experiment [15], 90.2%; in experiment [16] it was 103%; in [17], 86.4%; in [18], 102%. Besides, the growth in experiment [19] is 94.2%.

On to `COc1ccc(-c2nn(-c3ccccc3)cc2/C=C/C(=O)OCc2cn(-c3ccc(F)c(Cl)c3)nn2)cc1`, for which the growth in experiment [1] was 86.9%; in experiment [2] it was 101%; in [3], 80.1%; in [4], 43%; in [5], 118%; in [6] it was 79.2%. In addition, the growth in experiment [7] was 77.3%; in experiment [8], 101%; in experiment [9], 71.2%; in experiment [10] it was 88.3%; in experiment [11] it was 75.2%; in experiment [12] it was 80.1%. The growth is 66.9% in experiment [14]; 85.3% in [15]; 86.2% in experiment [16]; 68.2% in experiment [17]; 88% in [18].

On to `O=C(CN1CCN(c2cc3c(cc2F)c(=O)c(C(=O)O)cn3C2CC2)CC1)Nc1nc(-c2ccc(Cl)cc2)cs1`, for which the growth in [1] was 21.9%; in experiment [2], 35.4%; in experiment [3], 15.8%; in experiment [4], 20.2%; in experiment [5], 26.7%; in [6], 30.4%. The growth is 4.43% (active) in [7]; 23.8% in experiment [8]; 30.5% in experiment [9]; 29.3% in [10]; 1.14% (active) in experiment [11]; 13.2% in [12]. Also, the growth in [14] is 67.7%; in experiment [15] it was 21.1%; in [16] it was 38.6%; in experiment [17] it was 14.2%; in experiment [18], 32.2%; in experiment [19], 56.9%.

Regarding `CCN(CC)CC(O)CNc1c2ccc([N+](=O)[O-])cc2nc2cc(OC)c(OC)cc12` (stereo unspecified), the growth in experiment [1] was -48.7% (active); in experiment [2], -27.4% (active); in experiment [3], -34.1% (active); in [4], 4.89% (active); in experiment [5], 2.27% (active); in experiment [20], 11.1%. The growth was 16.3% in experiment [6]; 9.53% (active) in experiment [8]; -9.91% (active) in [9]; -7.08% (active) in [10]; -2.1% (active) in experiment [12]; 10% in experiment [13]. Besides, the growth in [14] is -39.3% (active); in experiment [15] it was -42.5% (active); in experiment [16], -39.9% (active); in experiment [17] it was -37.7% (active); in [18], -18.2% (active); in experiment [19] it was 51.7%.

Turning to `O=C(/C=C/c1cccc(Br)c1)c1ccccc1`, the growth in [1] was 93.3%; in [2] it was 88%; in experiment [3], 96.6%; in experiment [4] it was 71.1%; in experiment [5], 69.7%; in experiment [20], 95.7%. The growth in experiment [6] was 90.6%; in experiment [8] it was 86.2%; in [11], 23.6%; in experiment [12], 88.7%; in experiment [13], 83.2%; in [14], 90.6%. The growth is 84.8% in experiment [16], 98.3% in [17] and 101% in experiment [18].
